Pf growth 96h: P. falciparum growth inhibition at 96 hours | Potency, µM (top dose mostly 28.7 µM), for inactives: at the highest dose activity change, negative = inhibition, actives largely listed as inhibitors | 6.9% of 320,000 active | P. falciparum luciferase reporter growth, 96 h; note: potency is the fitted concentration of half-maximal effect
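Parasite growth measured via integrated firefly luciferase reporter in P. falciparum. Infected erythrocytes at 2% hematocrit, 0.05% parasitemia final were treated 96 hours at 37 C under 5% CO2, and luminescence was read.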
HCV inhibitor: HCV inhibition; Huh7.5.1 HCVcc-Cre infection, luciferase reporter, 44 h; Potency, µM (top dose mostly 41.8 µM), for the others: at the highest dose activity change, negative = inhibition, most hits filed as inhibitors; 3.4% of 340,000 active; AID 651820; note: potency is the fitted concentration of half-maximal effect
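HCVcc-Cre virus at an moi near 0.5 was added right after compound to cells cultured 4 h from seeding (1,000 cells/well). Luciferase activity was determined 44 h later, 15 min after substrate addition at RT.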
Pf growth 48h: inhibits P. falciparum growth in the first generation, 48 h | 5.9% of 310,000 active | AID 504832 | P. falciparum luciferase growth in erythrocytes, 48 h | Potency, µM (doses to about 28.7 µM), for inactives: at the highest dose activity change, negative = inhibition, actives largely listed as inhibitors; note: potency is the fitted concentration of half-maximal effect
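Luciferase-expressing P. falciparum in infected erythrocytes (2% hematocrit, 0.1% parasitemia final) in RPMI 1640/0.5% Albumax were exposed to compound for 48 hours at 37 C, 5% CO2; growth read as luminescence.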
HCMV antiviral: human cytomegalovirus inhibition. 4.5% of 410,000 active. HFF cells, HCMV-luciferase reporter, 72 h; stronger effect = lower value. activity change, negative = inhibition, % at 57.5 µM; in the data active = activity change below about -60%; inconclusive = no clear call, values can overlap the other calls; inactive = above about -39%
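Cell-based, HFFs, 1000 cells/well, 16 h 37C; cpds in DMSO + HCMV-luc, MOI 1 PFU/cell; 72 h 37C; OneGlo luminescence after 5 min RT; norm. to buffer vs Salinomycin 10uM.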
Active calls of the source: *; [ ] = remark or other dose. An excerpt weighted towards active compounds, which were near 13% of everything screened. Unless noted, calls come from the whole dose curve; as a rule, active = well fitted inhibition curve with a large enough effect; inconclusive = small, poorly fitted or top-dose-only effect, or another doubt; inactive = no such curve, though single readings can be large or run the other way. % is set by controls: 0 for no effect and ±100 for the full control effect.

`CCNC(=O)C1CCN(c2nc3ccccc3nc2C(F)(F)F)CC1` gave HCMV antiviral -3.0.
Screening Fc1cccc(CNc2ncnc3cc(Cl)ccc23)c1F returned Pf growth 96h inconclusive, HCV inhibitor 7.08µM* and HCMV antiviral inconclusive.
For CC(c1ccccc1)N(NC(=O)C(O)(c1ccccc1)c1ccccc1)C(=O)c1ccccc1 (configuration not stated) the results were Pf growth 96h inconclusive, HCV inhibitor inconclusive, Pf growth 48h inconclusive and HCMV antiviral -74.2*.
`NC(=O)c1cc(-c2ccccc2)nc(N2CCCCCC2)n1` gave Pf growth 96h 13.1µM*, HCV inhibitor 1.8%, Pf growth 48h 0.3% and HCMV antiviral -13.1.
For O=C(OCc1ccccc1)c1cccnc1 the results were Pf growth 96h 15.1µM*, Pf growth 48h inconclusive and HCMV antiviral 1.6.
C=Cc1ccc(CSc2nc(-c3ccccc3Cl)nc3c2Cc2c(CO)cnc(C)c2O3)cc1 was read as HCMV antiviral 11.0.
For COc1cc(C(=O)NC2CC3CCCC(C2)N3CC(=O)Nc2ccccc2)cc(OC)c1OC (configuration not stated) the results were Pf growth 96h -1.6%, HCV inhibitor -6.1%, Pf growth 48h inconclusive and HCMV antiviral 30.0.
For Cc1ccccc1NC(=O)Cn1cnc2c(oc3nc4c(cc32)COC(C)(C)C4)c1=O the results were Pf growth 96h -14.8%, HCV inhibitor -4.1%, Pf growth 48h 0.7% and HCMV antiviral -36.4.
COc1ccc(CCNC(=O)c2ccc(Cl)cc2Cl)cc1 was read as HCV inhibitor -19.5%, Pf growth 48h 5.5% and HCMV antiviral 26.5.
`CCCc1[nH]n(-c2ccc([N+](=O)[O-])cc2)c(=O)c1C=NCCN1CCNCC1` gave Pf growth 96h 3.6% and Pf growth 48h 18.7%.
COC(=O)c1cccc(C23CC4(C2)[C@H](CN(Cc2cccnc2)[C@@H]4c2ccccc2)C3c2ccc(C(F)(F)F)cc2)c1 (some centres not stated) was read as Pf growth 96h inconclusive, HCV inhibitor 32.3%, Pf growth 48h 2.33µM* and HCMV antiviral -23.5.
Screening CC(C)(C)C1=CC(CC(N)=O)(C(C)(C)C)OC1=O (configuration not stated) returned HCMV antiviral -23.0.
Screening O=[N+]([O-])c1ccccc1/C=N/N1CCN(c2ccncc2S(=O)(=O)N2CCCCC2)CC1 returned Pf growth 96h 2.33µM*, HCV inhibitor inconclusive, Pf growth 48h 11.7µM* and HCMV antiviral 5.4.
`COc1ccc(CN2C(=O)C(n3c(C)ccc3C)c3ccccc32)cc1` (configuration not stated) gave HCMV antiviral -7.3.
Screening Cc1ccc2cc(N)ccc2n1 returned Pf growth 96h 10.8%, HCV inhibitor 8.1%, Pf growth 48h -5.2% and HCMV antiviral -8.9.
`Cc1ccccc1NC(=O)CSc1ccc(-c2cccs2)nn1` gave HCMV antiviral 31.8.
Screening CCCc1cc(=O)[nH]c(SCC(=O)N2CCN(S(=O)(=O)c3ccc(C)cc3)C2)n1 returned Pf growth 96h 13.1µM*, HCV inhibitor 8.6% and HCMV antiviral 26.5.
For CCN1c2ccccc2-c2nc3ccccc3n2C1c1cccnc1 (configuration not stated) the results were Pf growth 96h -2.1%[5.75 µM], HCV inhibitor inconclusive, Pf growth 48h 9.28µM* and HCMV antiviral 6.9.
`O=[N+]([O-])c1c(NCc2ccccc2)cc(N2CCc3ccccc3C2)c2nonc12` gave Pf growth 96h inconclusive, HCV inhibitor 1.41µM*, Pf growth 48h 17.0% and HCMV antiviral inconclusive.
`Cc1ccc(CNC(=O)NC2COc3ccccc3C2)cc1` (configuration not stated) gave HCMV antiviral 18.5.
For CCOC(=O)c1[nH]c(C)c(C(=O)OCC(=O)N2CCc3ccccc32)c1C the results were Pf growth 96h inconclusive, HCV inhibitor 10.7% and HCMV antiviral 7.7.
`COc1ccc(-c2cc(C(F)(F)F)nc(SCC(=O)NCc3ccc(Cl)cc3)n2)cc1` gave HCMV antiviral -16.9.
OCc1cn(-c2ccccc2)nc1-c1cc2ccccc2o1 was read as Pf growth 96h 6.6%, HCV inhibitor -22.2%, Pf growth 48h 114.1% and HCMV antiviral 2.1.
`CNC(=O)c1cccc(NC(=O)c2cc(-c3ccccc3)nc3c2cnn3C(C)C)c1` gave Pf growth 96h inconclusive, HCV inhibitor 3.16µM*, Pf growth 48h 4.65µM* and HCMV antiviral -7.8.
Screening N=C1C(c2nc(-c3ccc(Br)cc3)cs2)=C(O)CN1NC(=O)c1ccc([N+](=O)[O-])cc1 returned Pf growth 96h 17.7%, HCV inhibitor 1.8%, Pf growth 48h 7.5% and HCMV antiviral -101.8*.
For Nc1ncnc2c1nc(SCCO)n2Cc1ccccc1 the results were Pf growth 96h -4.5%, HCV inhibitor 10.4%, Pf growth 48h 22.4% and HCMV antiviral -74.0*.
COc1ccc(C2c3ccc(O)cc3Oc3ncn(CC(C)C)c(=N)c32)cc1 (configuration not stated) was read as Pf growth 96h -2.3%, HCV inhibitor -24.7%, Pf growth 48h 5.22µM* and HCMV antiviral 18.8.
Screening CC(=O)/C(C#N)=C1\NC(=O)C(Cc2ccc(C)c(C)c2)S1 (configuration not stated) returned Pf growth 96h inconclusive, HCV inhibitor 6.5%, Pf growth 48h -28.3% and HCMV antiviral -95.4*.
O=C1COc2ccc(C(=O)CSc3ccccc3C(=O)O)cc2N1 was read as Pf growth 96h inconclusive, HCV inhibitor 5.4%, Pf growth 48h 11.8% and HCMV antiviral -11.6.
CCc1ccc(NC(=O)C2(c3cccs3)CCOCC2)cc1 was read as HCMV antiviral 4.2.
COC(=O)c1c(NC(NC(=O)CC(C)C)C(Cl)(Cl)Cl)sc2c1CCC2 (configuration not stated) was read as Pf growth 96h 11.7µM*, HCV inhibitor inconclusive, Pf growth 48h inconclusive and HCMV antiviral -25.5.
Screening CN1CCN(CP(=O)(N2CCOCC2)N2CCOCC2)CC1 returned Pf growth 96h -22.6%, HCV inhibitor 14.5%, Pf growth 48h -3.5% and HCMV antiviral 13.1.
Cc1cc(C)c(NC(=O)CSc2nc(=O)[nH]c3c2CCCC3)c(C)c1 was read as HCMV antiviral 9.3.
For CNc1oc(-c2cccs2)nc1S(=O)(=O)c1ccccc1 the results were Pf growth 96h -5.2%, HCV inhibitor -5.6%, Pf growth 48h -7.3% and HCMV antiviral -9.4.
Screening COc1ccc(CNCCC(c2ccc(F)cc2)c2ccc(OC)cc2)cc1 (configuration not stated) returned Pf growth 96h inconclusive, HCV inhibitor inconclusive, Pf growth 48h inconclusive and HCMV antiviral -22.4.
For CSc1ccccc1C(=O)NCCS(=O)(=O)N1CCN(c2ccc(F)cc2)CC1 the results were Pf growth 96h -3.9%, HCV inhibitor -8.4%, Pf growth 48h -4.0% and HCMV antiviral 0.5.

Bioassay records from PubChem.
